Experimental data reported in ChEMBL document CHEMBL1961873, “Compounds: GSK PKIS; Assays: Nanosyn kinase panel” (2012).

Columns and labels:
[1] = target: Serine/threonine-protein kinase pim-2 (Homo sapiens) (UniProt Q9P1W9); settings: at 1 µM;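 note: each value is a mean of the inhibition measurements against the kinase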
[2] = target: Serine/threonine-protein kinase pim-3 (Homo sapiens) (UniProt Q86V86); settings: at 0.1 µM
[3] = target: Serine/threonine-protein kinase pim-3 (Homo sapiens) (UniProt Q86V86); settings: at 1 µM
[4] = target: T1, MAP kinase-activated protein kinase 5 (Homo sapiens) (UniProt Q8IW41); settings: at 0.1 µM
T1 sequence (whole entry): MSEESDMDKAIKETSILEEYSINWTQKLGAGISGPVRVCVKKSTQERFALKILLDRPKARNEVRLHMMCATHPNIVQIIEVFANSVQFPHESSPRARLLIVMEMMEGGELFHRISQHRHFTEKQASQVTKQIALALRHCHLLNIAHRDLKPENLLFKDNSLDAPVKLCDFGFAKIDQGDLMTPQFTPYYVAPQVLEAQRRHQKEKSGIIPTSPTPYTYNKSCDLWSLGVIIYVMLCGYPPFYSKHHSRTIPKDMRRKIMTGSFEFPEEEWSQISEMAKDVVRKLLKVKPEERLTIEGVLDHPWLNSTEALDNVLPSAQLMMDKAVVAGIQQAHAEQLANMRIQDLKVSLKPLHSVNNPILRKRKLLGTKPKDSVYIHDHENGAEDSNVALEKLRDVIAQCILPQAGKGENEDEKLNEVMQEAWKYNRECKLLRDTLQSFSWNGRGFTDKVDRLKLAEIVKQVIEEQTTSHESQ

[5] = target: T1, MAP kinase-activated protein kinase 5 (Homo sapiens); settings: at 1 µM
[6] = target: Serine/threonine-protein kinase SIK1 (Homo sapiens) (UniProt P57059); settings: at 0.1 µM
[7] = target: Serine/threonine-protein kinase SIK1 (Homo sapiens) (UniProt P57059); settings: at 1 µM
[8] = target: Serine/threonine-protein kinase SIK2 (Homo sapiens) (UniProt Q9H0K1); settings: at 0.1 µM
[9] = target: Serine/threonine-protein kinase SIK2 (Homo sapiens) (UniProt Q9H0K1); settings: at 1 µM
[10] = target: T2, Serine/threonine-protein kinase TBK1 (Homo sapiens) (UniProt Q9UHD2); settings: at 0.1 µM
T2 sequence (whole entry): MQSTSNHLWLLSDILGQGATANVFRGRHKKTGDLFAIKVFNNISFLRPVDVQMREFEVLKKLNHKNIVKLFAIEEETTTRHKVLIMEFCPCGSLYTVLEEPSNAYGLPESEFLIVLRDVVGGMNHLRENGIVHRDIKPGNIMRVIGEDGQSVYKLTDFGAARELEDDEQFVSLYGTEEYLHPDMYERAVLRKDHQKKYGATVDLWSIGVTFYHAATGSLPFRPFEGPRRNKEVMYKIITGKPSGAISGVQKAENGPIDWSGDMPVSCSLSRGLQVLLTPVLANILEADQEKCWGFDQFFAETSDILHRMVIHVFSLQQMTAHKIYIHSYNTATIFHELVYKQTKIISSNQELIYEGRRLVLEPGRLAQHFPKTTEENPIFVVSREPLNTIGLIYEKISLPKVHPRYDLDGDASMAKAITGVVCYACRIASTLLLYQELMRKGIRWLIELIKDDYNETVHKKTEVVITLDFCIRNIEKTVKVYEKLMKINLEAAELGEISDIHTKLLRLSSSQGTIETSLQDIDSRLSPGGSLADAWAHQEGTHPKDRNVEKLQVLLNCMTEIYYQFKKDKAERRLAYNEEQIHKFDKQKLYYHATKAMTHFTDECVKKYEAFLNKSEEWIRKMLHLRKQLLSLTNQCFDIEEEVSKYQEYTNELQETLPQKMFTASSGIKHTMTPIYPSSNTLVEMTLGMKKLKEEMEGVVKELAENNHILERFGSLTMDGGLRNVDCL

[11] = target: T2, Serine/threonine-protein kinase TBK1 (Homo sapiens); settings: at 1 µM
[12] = target: T3, Testis-specific serine/threonine-protein kinase 1 (Homo sapiens) (UniProt Q9BXA7); settings: at 0.1 µM
T3 sequence (whole entry): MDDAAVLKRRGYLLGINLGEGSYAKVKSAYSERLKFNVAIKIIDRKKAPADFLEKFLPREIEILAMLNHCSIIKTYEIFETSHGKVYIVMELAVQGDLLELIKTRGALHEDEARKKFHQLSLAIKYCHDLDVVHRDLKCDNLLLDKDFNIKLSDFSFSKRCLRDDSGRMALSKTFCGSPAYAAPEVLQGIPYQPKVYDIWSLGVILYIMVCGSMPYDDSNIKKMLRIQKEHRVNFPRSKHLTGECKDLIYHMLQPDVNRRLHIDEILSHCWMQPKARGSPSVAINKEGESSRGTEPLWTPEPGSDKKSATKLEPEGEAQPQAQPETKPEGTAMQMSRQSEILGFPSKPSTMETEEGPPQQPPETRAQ

[13] = target: T3, Testis-specific serine/threonine-protein kinase 1 (Homo sapiens); settings: at 1 µM
[14] = target: T4, Testis-specific serine/threonine-protein kinase 2 (Homo sapiens) (UniProt Q96PF2); settings: at 0.1 µM
T4 sequence (whole entry): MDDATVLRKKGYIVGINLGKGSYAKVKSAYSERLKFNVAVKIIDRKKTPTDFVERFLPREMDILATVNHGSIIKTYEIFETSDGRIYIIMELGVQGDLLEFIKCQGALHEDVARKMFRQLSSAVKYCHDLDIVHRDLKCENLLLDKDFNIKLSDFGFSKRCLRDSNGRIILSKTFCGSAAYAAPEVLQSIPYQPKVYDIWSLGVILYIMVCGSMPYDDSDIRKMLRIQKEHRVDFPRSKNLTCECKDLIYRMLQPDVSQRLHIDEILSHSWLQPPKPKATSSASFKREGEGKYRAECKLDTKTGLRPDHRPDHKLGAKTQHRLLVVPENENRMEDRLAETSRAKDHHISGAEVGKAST

[15] = target: T4, Testis-specific serine/threonine-protein kinase 2 (Homo sapiens); settings: at 1 µM
[16] = target: Casein kinase I isoform alpha (Homo sapiens) (UniProt P48729); settings: at 0.1 µM
[17] = target: Casein kinase I isoform alpha (Homo sapiens) (UniProt P48729); settings: at 1 µM
[18] = target: Casein kinase I isoform gamma-1 (Homo sapiens) (UniProt Q9HCP0); settings: at 0.1 µM
[19] = target: Casein kinase I isoform gamma-1 (Homo sapiens) (UniProt Q9HCP0); settings: at 1 µM
[20] = target: Casein kinase I isoform gamma-2 (Homo sapiens) (UniProt P78368); settings: at 0.1 µM;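 note: values are mean inhibition figures reported as part of the GSK PKIS dataset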
Casein kinase I isoform gamma-2 (Homo sapiens), sequence (P78368 whole entry, looked up, canonical isoform): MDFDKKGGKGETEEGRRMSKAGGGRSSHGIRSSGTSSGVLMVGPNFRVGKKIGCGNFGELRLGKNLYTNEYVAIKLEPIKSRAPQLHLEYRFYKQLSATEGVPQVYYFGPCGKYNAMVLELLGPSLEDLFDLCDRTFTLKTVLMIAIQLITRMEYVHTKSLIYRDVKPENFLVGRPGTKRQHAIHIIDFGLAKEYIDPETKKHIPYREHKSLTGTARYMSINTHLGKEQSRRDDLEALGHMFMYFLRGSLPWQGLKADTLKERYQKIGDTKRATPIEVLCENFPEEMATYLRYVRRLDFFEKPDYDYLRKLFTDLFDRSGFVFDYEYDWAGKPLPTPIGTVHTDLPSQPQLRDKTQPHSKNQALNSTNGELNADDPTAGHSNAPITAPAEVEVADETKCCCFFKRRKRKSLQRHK

Serine/threonine-protein kinase pim-2 (Homo sapiens), sequence (Q9P1W9 whole entry, looked up): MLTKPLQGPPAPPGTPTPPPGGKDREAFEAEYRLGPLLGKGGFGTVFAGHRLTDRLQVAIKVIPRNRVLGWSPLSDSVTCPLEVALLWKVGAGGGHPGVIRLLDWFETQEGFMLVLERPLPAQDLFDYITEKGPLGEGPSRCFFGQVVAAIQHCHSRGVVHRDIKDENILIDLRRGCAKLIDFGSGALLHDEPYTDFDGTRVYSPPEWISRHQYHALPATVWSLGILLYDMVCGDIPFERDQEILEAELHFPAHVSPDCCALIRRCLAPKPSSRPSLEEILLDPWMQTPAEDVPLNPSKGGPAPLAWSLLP
Serine/threonine-protein kinase SIK1 (Homo sapiens), sequence (P57059 whole entry): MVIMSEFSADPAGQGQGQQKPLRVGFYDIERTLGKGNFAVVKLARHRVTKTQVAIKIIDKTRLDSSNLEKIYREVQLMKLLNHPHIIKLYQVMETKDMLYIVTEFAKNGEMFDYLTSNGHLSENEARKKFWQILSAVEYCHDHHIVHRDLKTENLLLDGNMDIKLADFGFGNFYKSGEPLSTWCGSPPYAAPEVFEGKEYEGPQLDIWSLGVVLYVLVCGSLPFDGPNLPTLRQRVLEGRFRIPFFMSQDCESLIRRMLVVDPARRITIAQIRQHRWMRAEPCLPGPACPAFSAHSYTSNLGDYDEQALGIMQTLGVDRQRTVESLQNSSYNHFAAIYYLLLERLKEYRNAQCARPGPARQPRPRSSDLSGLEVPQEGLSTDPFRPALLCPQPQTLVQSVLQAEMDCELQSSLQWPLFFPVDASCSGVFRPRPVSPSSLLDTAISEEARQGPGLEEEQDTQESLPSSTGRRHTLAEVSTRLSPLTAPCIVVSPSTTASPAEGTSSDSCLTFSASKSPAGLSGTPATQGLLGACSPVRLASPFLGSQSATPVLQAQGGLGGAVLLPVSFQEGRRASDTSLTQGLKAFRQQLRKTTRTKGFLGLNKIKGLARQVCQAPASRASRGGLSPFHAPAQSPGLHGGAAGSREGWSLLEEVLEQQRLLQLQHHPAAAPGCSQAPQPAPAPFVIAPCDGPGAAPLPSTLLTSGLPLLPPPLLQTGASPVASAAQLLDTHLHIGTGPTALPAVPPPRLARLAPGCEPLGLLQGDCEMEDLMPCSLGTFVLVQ
Serine/threonine-protein kinase SIK2 (Homo sapiens), sequence (Q9H0K1 whole entry, looked up): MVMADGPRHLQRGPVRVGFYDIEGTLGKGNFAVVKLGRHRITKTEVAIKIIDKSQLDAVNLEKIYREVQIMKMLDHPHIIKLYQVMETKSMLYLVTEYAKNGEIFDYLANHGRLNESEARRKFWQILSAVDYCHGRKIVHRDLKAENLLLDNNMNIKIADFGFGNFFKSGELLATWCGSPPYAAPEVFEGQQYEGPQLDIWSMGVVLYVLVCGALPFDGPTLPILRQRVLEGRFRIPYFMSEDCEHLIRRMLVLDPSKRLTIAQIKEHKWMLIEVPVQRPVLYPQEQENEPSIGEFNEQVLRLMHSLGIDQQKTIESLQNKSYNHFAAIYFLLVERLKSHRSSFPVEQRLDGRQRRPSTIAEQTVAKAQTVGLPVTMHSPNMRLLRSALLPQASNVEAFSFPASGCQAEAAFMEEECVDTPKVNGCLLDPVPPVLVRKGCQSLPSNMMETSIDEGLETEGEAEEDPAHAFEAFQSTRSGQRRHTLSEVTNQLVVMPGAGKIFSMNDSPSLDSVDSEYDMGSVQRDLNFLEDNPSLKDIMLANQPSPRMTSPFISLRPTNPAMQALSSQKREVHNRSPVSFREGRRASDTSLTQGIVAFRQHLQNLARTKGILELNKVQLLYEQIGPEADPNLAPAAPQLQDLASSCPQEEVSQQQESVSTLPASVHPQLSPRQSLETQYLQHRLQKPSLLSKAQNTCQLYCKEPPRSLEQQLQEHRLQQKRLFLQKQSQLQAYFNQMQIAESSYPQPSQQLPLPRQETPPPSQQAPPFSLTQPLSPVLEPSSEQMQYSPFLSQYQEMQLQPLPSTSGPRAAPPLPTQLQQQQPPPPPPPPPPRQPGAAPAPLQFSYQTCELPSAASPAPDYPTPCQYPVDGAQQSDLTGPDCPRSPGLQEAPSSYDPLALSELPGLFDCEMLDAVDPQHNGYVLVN
Casein kinase I isoform gamma-1 (Homo sapiens), sequence (Q9HCP0 whole entry, looked up, canonical isoform): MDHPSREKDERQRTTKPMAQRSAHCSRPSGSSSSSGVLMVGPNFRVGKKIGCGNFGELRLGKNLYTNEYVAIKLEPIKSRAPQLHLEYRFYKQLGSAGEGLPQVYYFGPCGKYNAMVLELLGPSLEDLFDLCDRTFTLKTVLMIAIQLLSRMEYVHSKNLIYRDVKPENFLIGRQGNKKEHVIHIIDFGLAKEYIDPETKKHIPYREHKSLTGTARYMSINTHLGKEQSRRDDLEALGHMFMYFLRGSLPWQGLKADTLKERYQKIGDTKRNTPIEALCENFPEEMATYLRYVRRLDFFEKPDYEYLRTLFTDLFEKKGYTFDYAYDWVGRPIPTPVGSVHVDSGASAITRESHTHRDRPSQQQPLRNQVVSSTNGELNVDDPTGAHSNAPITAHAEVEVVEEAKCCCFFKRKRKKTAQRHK
Casein kinase I isoform alpha (Homo sapiens), sequence (P48729 2-337 limits assumed): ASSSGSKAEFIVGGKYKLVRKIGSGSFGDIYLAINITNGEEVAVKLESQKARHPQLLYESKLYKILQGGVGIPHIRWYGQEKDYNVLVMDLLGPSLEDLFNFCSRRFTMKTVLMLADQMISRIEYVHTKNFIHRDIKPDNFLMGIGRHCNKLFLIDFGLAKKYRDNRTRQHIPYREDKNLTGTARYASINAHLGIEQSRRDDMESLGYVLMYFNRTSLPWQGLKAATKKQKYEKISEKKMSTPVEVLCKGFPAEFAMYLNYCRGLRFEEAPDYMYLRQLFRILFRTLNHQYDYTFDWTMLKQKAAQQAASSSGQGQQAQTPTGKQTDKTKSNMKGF

Row | Structure (SMILES) | inhibition [1] | inhibition [2] | inhibition [3] | inhibition [4] | inhibition [5] | inhibition [6] | inhibition [7] | inhibition [8] | inhibition [9] | inhibition [10] | inhibition [11] | inhibition [12] | inhibition [13] | inhibition [14] | inhibition [15] | inhibition [16] | inhibition [17] | inhibition [18] | inhibition [19] | inhibition [20]
1 | CN(C)CCCn1c(-c2nonc2N)nc2cnccc21 | 0.24% | -0.78% | 1.03% | 0.98% | -0.25% | 3.24% | 8.57% | -0.97% | 5.74% | 1.24% | 6.08% | 3.44% | 7.78% | 0.64% | 0.45% | 5.03% | 6.31% | 4.45% | 5.34% | 3.15%
2 | COc1cccc(-n2ncc3c(N/N=C/c4ccc(S(C)(=O)=O)cc4)ncnc32)c1 | -2.5% | 0.09% | 2.23% | 0.26% | 0.26% | 4.24% | 26% | 19.1% | 29.9% | 8.06% | 7.99% | 1.1% | -0.61% | 0.93% | 0.31% | 2.28% | 5.91% | -2.52% | -0.99% | -2.87%
3 | NS(=O)(=O)c1ccc(Nc2cc(-c3cccc(O)c3)n[nH]2)cc1 | 1.32% | -2.75% | -0.87% | 1.59% | 1.7% | 6.53% | 13.8% | 6.19% | 16.4% | 4.83% | 6.87% | 3.95% | 3.25% | 1.95% | 1.79% | 3.67% | 5.95% | 5.15% | 6.27% | 3.99%
4 | COc1cccc(-n2nc(C)c3c(N/N=C(\C)c4ccncc4)ncnc32)c1 | -0.42% | -0.59% | -1.03% | -0.18% | -0.64% | 1.56% | 3.69% | 0.4% | -0.38% | -0.16% | -1.57% | 1.47% | 1.88% | -0.53% | -0.42% | -1.81% | 0.17% | 0.02% | 0.62% | 0.14%
5 | CCOc1nccc2c1nc(-c1nonc1N)n2CC | 1.49% | 3.33% | 5.37% | 2.15% | 3.99% | 4.04% | 5.99% | 4.45% | 9.31% | 1.76% | 6.01% | 3.94% | 4.63% | 2.77% | 4.45% | 3.85% | 2.28% | 2.65% | 1.76% | 1.95%
6 | CCS(=O)(=O)c1ccc(OC)c(Nc2nccc(N(C)c3ccc4c(C)n[nH]c4c3)n2)c1 | 0.56% | -0.02% | 0.25% | 1.5% | 1.32% | 3.91% | 23.5% | -0.54% | 7.47% | 2.62% | 4.2% | 4.59% | 5.05% | 1.98% | 1.88% | 2.29% | 1.04% | 4.4% | 4.99% | 3.88%
7 | CC(C)c1ccc(Nc2nccc(-c3cnn4ncccc34)n2)cc1 | 1.73% | 0.51% | 6.16% | 0.53% | 1.09% | 4.79% | 8.55% | 2.73% | 11.3% | 1.14% | 13.9% | 3.15% | 5.95% | 2.67% | 0.57% | -5.73% | 12.9% | 2.02% | 8.9% | 3.16%
8 | O=C1Nc2ccc(-c3cccnc3)cc2C1=Cc1cc(Br)c(O)c(Br)c1 | 46.5% | 8.54% | 49% | 0.52% | 0.45% | 6.08% | 4.86% | -1.13% | -0.16% | 3.66% | 7.51% | 2.68% | 1.29% | 0.55% | -0.14% | 6.06% | 3.87% | 4.05% | 4.74% | 2.62%
9 | COC(=O)c1ccc2c(c1)C(=Cc1cc(Br)c(O)c(Br)c1)C(=O)N2 | 53.2% | 18.4% | 64.3% | 0.85% | 2.43% | 8.54% | 14.4% | 3.66% | 9.93% | 1.23% | 6.58% | 3.53% | 5.53% | -0.06% | 1.17% | 1.76% | 6.74% | 3.99% | 6.68% | 4.6%
10 | Cc1cc(-c2ccccn2)cc(C)c1/C=C/c1cncc(-c2nn[nH]n2)c1 | -0.15% | 1.13% | 3.53% | 1.22% | 1.42% | 18.9% | 74.7% | 5.34% | 21.5% | 3.59% | 2.21% | 4.23% | 4.46% | 1.85% | 2.37% | 3.47% | 7.87% | 6.09% | 4.39% | 2.75%
11 | FC(F)(F)c1ccc(-c2nn3ncccc3c2-c2ccnc(Nc3ccc4c(c3)OCCO4)n2)cc1 | 5.12% | 6.66% | 10.2% | 2.37% | 5.39% | -4.38% | 0.84% | -0.15% | 0.08% | 5.62% | 4.67% | 1.27% | 4.75% | 2.11% | 5.84% | 9.84% | 4.54% | -0.1% | 0.59% | 0.52%
12 | COc1cc2ncnc(Nc3ccc4c(cnn4Cc4ccccc4)c3)c2cc1OC | 2.31% | -0.75% | 1.06% | 0.57% | 0.85% | 4.47% | 5.69% | 4.37% | 3.7% | 0.22% | 1.45% | 2.62% | 3.63% | 0.21% | 0.75% | 1.02% | 1.16% | 1.64% | 2.33% | 1.06%
13 | NS(=O)(=O)c1cccc(-c2cc3ccncc3cc2OCc2ccccc2)c1 | 0.25% | -1.15% | -3.18% | 1.74% | 0.61% | 0.44% | 5.64% | 1.16% | 3.39% | 2.28% | 6.61% | 2.13% | 0.96% | 2.68% | 0.84% | 0.06% | 3.92% | 4.57% | 4.83% | 3.06%
14 | Cc1ccc(C(=O)NC2CC2)cc1-c1ccc2[nH]ncc2c1 | 0.98% | 1.05% | 4.89% | -1.55% | -1.4% | -8.63% | -5.39% | -3.95% | -7.9% | -3.58% | -1.07% | -1.33% | -2.04% | -2.24% | -1.65% | -6.12% | -2.96% | -3.43% | -2.76% | -2.87%
